D1 potentiator – enhances dopamine response at the human D1 receptor; P21728; HEK293 TREx D1 cells, calcium flux, dopamine EC20 potentiation; potentiation, % at 10 µM; actives 0.036% (n = 360,000); AID 504651; in the data active = potentiation above about 30%; also: 0% is about no effect
D1 antag – blocks dopamine activation of the human D1 receptor | activity change, negative = inhibition, % at 10 µM | actives 3.2% (n = 360,000) | AID 504652 | HEK293 TREx D1 cells, calcium flux, dopamine EC80; active compounds read low | P21728; in the data active = activity change below about -30%; also: % is scaled to controls: 0 for no effect and ±100 for the full control effect
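Kinetic fluorescence of a calcium dye serves as the read-out. D1-expressing Hek293 Trex cells, induced overnight at 30 C, are exposed to compound for 180 s before an EC80 dopamine addition, then read 180 s further.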
D1 ag – agonists of human D1 dopamine receptor; activation, % at 2 µM; P21728; HEK293 T-REx D1 cells, calcium flux, agonist mode; actives 1% (n = 360,000); in the data active = activation above about 30%; also: 0% is about no effect
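Agonism was scored from calcium flux recorded over 180 s (1 read/s) after pintool compound addition, following a 10-cycle baseline. Cells were inducible force-coupled HEK293 TREx D1, plated overnight at 30 C and loaded with no-wash calcium dye.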
D3 antag – blocks the human D3 dopamine receptor. actives 2.5% (n = 360,000). D3R cells, DiscoveRx beta-arrestin luminescence, antagonist mode; active compounds read low. max response, negative = inhibition, %. P35462; in the data active = max response below about -50%; inconclusive = no clear call, values can overlap the other calls; also: % is scaled to controls: 0 for no effect and ±100 for the full control effect
Target sequence (P35462 whole entry, looked up): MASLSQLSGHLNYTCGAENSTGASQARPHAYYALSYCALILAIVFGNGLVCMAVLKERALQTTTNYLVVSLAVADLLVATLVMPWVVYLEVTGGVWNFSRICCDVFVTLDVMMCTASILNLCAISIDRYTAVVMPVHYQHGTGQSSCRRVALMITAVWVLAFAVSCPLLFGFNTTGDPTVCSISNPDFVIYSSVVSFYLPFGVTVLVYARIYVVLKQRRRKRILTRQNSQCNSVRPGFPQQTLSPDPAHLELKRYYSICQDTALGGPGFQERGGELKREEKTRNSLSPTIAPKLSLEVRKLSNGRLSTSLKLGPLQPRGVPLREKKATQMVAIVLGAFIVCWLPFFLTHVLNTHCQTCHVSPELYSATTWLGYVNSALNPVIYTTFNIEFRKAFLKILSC
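Cells expressing the human receptor were seeded at 1500 cells/well, incubated overnight at 37 degrees C in 5% CO2, then exposed to library compounds with dopamine controls for 90 minutes at 37 degrees C before luminescent detection.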
D3 ag – agonists of human D3 dopamine receptor; P35462; D3R DiscoveRx beta-arrestin cells, luminescence, 90 min; max activation, %; actives 0.58% (n = 410,000); AID 652048; in the data active = max activation above about 30%; also: 0% is about no effect
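Agonist-mode cell screen: cells plated at 1500/well and incubated overnight at 37 °C, then exposed to library compounds for 90 min at 37 °C. Detection reagent was added for 30–60 min at room temperature, and luminescence was read.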
Starred values were filed as active, the others as inactive; ? = inconclusive; . = no result given; ! = not active in a repeat. In the library only some 6.1% were active in any assay of this set; here they are far more common.

SMILES	D1 potentiator	D1 antag	D1 ag	D3 antag	D3 ag
C=CCSC1=N/C(=C\c2ccsc2)C(=O)S1	-2	-4	3	40	-3
COC(=O)c1cc(NS(=O)(=O)c2ccc3c(c2)CCC(=O)N3)cc(C(=O)OC)c1	-4	17	-2	31	33*
CN1C[C@@H]2C(c3ccc(C(F)(F)F)cc3)C3(c4ccccc4)CC2(C3)[C@H]1c1ccccc1 (stereo partly specified)	3	24	6	?	2
CCOc1cc(CN2CCN(c3cccc(C(F)(F)F)c3)CC2)ccc1OC	-3	-13	-1	-89*	-23
CN1CCN(c2ccc(NS(=O)(=O)c3ccc(Cl)cc3)cn2)CC1	-1	1	6	?	-18
O=C(Cn1c2ncccc2c(=O)n1-c1ccccc1)Nc1cccc(C(F)(F)F)c1	-1	-7	6	.	7
CCc1ccc(-n2c3nc(=O)[nH]c(=O)c-3cc3c(C)nn(-c4ccccc4)c32)cc1	1	12	2	.	4
Cc1cc(C)c(C(=O)CSc2n[nH]c(=O)n2C2CC2)cc1C	-9	-37*	11	12	1
COc1ccc(NC(=O)CCn2c(=O)c3cccn3c3ccccc32)cc1	7	4	1	-24	-19
CCOC(=O)CC(NC(=O)Cn1nnc(-c2ccccc2C)n1)c1ccc(OC)cc1 (stereo unspecified)	-9	-19	31*!	.	2
CCN(CC)c1nc2ccccc2c(N)c1-c1ccccc1	-14	-33*	22	?	-11
O=C(CCSc1ccccc1)N1CCN(c2ccccc2)CC1	-3	-2	2	-12	10
Cc1ccccc1-c1cc2nccc(-c3cc(Cl)ccc3O)n2n1	-1	-5	-1	.	-6
Cc1cc(Cl)ccc1NC(=S)NCc1ccccc1Cl	-7	-32*	20	2	2
Cc1ccc(NC(=O)C2C3CCC(O3)C2C(=O)O)c(Br)c1 (stereo unspecified)	0	9	2	20	2
O=C(c1ccccc1)N1CCN(C(=O)c2ccc3c(c2)OCO3)CC1	-1	4	1	-13	3
COc1cccc(C=NCC(C)N=Cc2cccc(OC)c2O)c1O (stereo unspecified)	6	12	0	-103*	-10
CC(C)c1ccc(OCCCCN2CCCCC2)cc1	5	6	12	-88*	-21
O=C(NNC(=S)Nc1ccc(Br)cc1Cl)c1ccncc1	0	-15	5	-29	4
COc1ccccc1CNCC(=O)Nc1cc(S(=O)(=O)N2CCOCC2)ccc1Cl	-3	-6	2	-8	13
COc1ccc(-n2nc(C(=O)Nc3cccc(C)n3)c3c4ccccc4n(C)c3c2=O)cc1Cl	1	-8	1	.	3
CCOC(=O)N1CCN(C(=O)COc2cccc3c2CCN(Cc2ccccc2F)C3=O)CC1	1	-31*	1	-11	4
COc1cc(/C=C/C(=O)c2ccc([N+](=O)[O-])o2)ccc1O	3	1	0	-98*	-31
COc1ccc(C(=O)NCCCN2CCN(CCCNC(=O)c3ccc(OC)c(OC)c3)CC2)cc1OC	-5	-3	1	-4	-2
CCCOc1ccc(Oc2nc(NC)nc(N3CCOCC3)n2)nn1	0	-5	2	.	15
SMILES	D1 potentiator	D1 antag	D1 ag	D3 antag	D3 ag
CCS(=O)(=O)N1CCC(C(=O)NCc2cccnc2)CC1	3	11	1	5	3
CC1(C)N([O-])C(c2ccccc2)=C[N+](=O)C1(C)C	-8	-1	2	4	-6
N#Cc1ccc(CSc2nc(N)cc(N)n2)cc1	0	1	5	-55*	-11
O=C1Nc2ccccc2Oc2cc(Oc3ccc(Cl)cc3)ccc21	-1	-21	4	.	17
O=C(NCc1ccc2c(c1)CCN2C(=O)c1ccccc1)Nc1cccc(C(F)(F)F)c1	-3	-43*	2	.	-25
OCC[C@@H]1C[C@H](O)[C@@H](O)[C@@]2(Cc3ccccc3CCO2)O1	-1	10	1	0	-2
c1ccc(-c2ccccc2OCCCN2CCCC2)cc1	-3	-39*	10	-71*	-35
CCOc1ccccc1CNC(=O)c1ccc(NC(=O)N2CCSc3ncccc32)cc1	-3	-7	3	.	5
C=C[C@]1(C)C[C@@H](OC(=O)CSCCN(CC)CC)[C@]2(C)C(C)CC[C@]3(CCC(=O)[C@H]32)[C@@H](C)[C@@H]1O (stereo partly specified)	-3	10	2	-89*!	-59
O=C(NCCC1=CCCCC1)c1ccc2c(=O)n3nc(Nc4ccccc4)sc3nc2c1	1	-7	2	.	5
CCN1CCN(c2ccc(S(=O)(=O)N3CCCCC3)cc2NC(=O)Cc2ccc(Cl)c(Cl)c2)CC1	-1	-55*	101*	9	-6
Cc1ccc(NS(=O)(=O)c2ccc(C(=O)N3CCCCCCC3)cc2)cc1	-12	-11	8	-12	8
CCOC(=O)C1=C(C)N=c2s/c(=C/c3ccc(OCC(=O)O)cc3)c(=O)n2C1c1ccc(SC)cc1 (stereo unspecified)	-7	-15	30*	.	.
CCOC(=O)c1cc(C)n(CC2CCC(C(=O)Nc3ccc(OC)cc3)CC2)c1C (stereo unspecified)	-1	-23	0	.	30*
CC(C)CCNC(=O)c1ccc2c(c1)NC(=O)C(CS(=O)(=O)Cc1cccc(Br)c1)N2 (stereo unspecified)	-10	-42*	5	.	-23
Cc1nn(-c2ccccc2)c(Cl)c1/C=N/NC(N)=O	2	-32*	2	-5	4
CCCCOc1ccc(Cn2c(=O)oc3ccccc32)cc1	-4	-39*!	4	-11	1
Cc1ccc(S(=O)(=O)C/N=C(/NC(=S)N(c2ccccc2)c2ccccc2)c2ccccc2)cc1	7	0	0	-56*	-14
Cc1cccc(OCCn2c(SCC(N)=O)nc3ccccc32)c1	-2	6	17	.	-5
CCN(CC)CCN(Cc1cc2cc3c(cc2[nH]c1=O)OCO3)C(=S)NCCCOC	-5	6	3	-52*	-6
CC(C)(C)c1ccc(-n2nc(C#N)c(Cl)cc2=O)cc1	-5	-41*	1	-95*	-9
COc1cc2c(cc1OC)C(c1ccccc1)N(C(=O)CCl)CC2 (stereo unspecified)	-5	-32*	2	-62*	-2
COc1cc(-c2nnc(SCCOc3ccc(Cl)cc3C)o2)cc(OC)c1OC	3	10	5	.	-11
O=C(Cn1c(=O)oc2cc(S(=O)(=O)NC3CCCC3)ccc21)Nc1ccc(F)c(F)c1	-7	-3	2	.	4
Cc1cnc(NC(=O)CSc2ncc(-c3ccccc3)n2Cc2ccco2)s1	-9	-32*	79*	11	-6
CCOc1ccc(C(=O)OCc2cc(=O)n3cc(C)sc3n2)cc1	-3	-4	3	.	2
